Most compounds without a hit are left out; they make up all but 2.3% or so of the library.
MIN6 prolif – inducers of beta-cell replication in MIN6 cells. MIN6 cells proliferation, ATPlite luminescence, 48 h; cells starved in 0.2% serum; 100% = growth in 10% serum. proliferation, % at 10 µM. 330,000 compounds, 0.29% hits;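 active = compounds whose signal lies at least 3.5 SD above the mean of all wells on their plate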;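 note: 0% = DMSO-treated cells in low-serum medium and 100% = 10% serum control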
TAG inh – inhibitors of triacylglycerol accumulation; inhibition, % at 12.5 µM; 230,000 compounds, 0.66% hits; H9c2 cells, Nile Red lipid (TAG) fluorescence; cells loaded with 200 µM oleic acid;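 active = pattern-corrected inhibition of lipid staining of at least 50% with the nuclear-stain viability signal not falling by more than 50%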;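 note: 0% = DMSO wells and 100% = triacsin C control wells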
FAS TE block – inhibitors of human fatty acid synthase thioesterase domain. P49327. recombinant FAS-TE, OMFH fluorogenic substrate, fluorescence endpoint. inhibition, % at 15 µM. 360,000 compounds, 0.67% hits. AID 602261;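 active = compounds whose normalised, plate-corrected inhibition of enzyme fluorescence in the single-dose primary screen is 50% or more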;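 note: 0% = DMSO with enzyme and 100% = substrate without enzyme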
Calpain2 inh – calpain II (pig) inhibition. purified calpain II, fluorogenic peptide substrate, 30 min. inhibition, % at 16 µM. 220,000 compounds, 0.37% hits. AID 1236;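 active = inhibition above about 50%, limit read from the data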
aDG glyco act – alpha-DG glycosylation activation; activation, % at 10 µM; Pro5-aDG cells, alpha-DG glycosylation AlphaScreen (IIH6); 0% Pro5, 100% B10-LARGE cell signal; 360,000 compounds, 0.22% hits;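 active = activation of at least 8% versus controls, or a plate z-score of at least 8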;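 note: Pro5 are CHO cells carrying HIG-tagged alpha-DG that lacks glycosylation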
H9c2 protect – myocardial damage modulation in H9c2 cells; H9c2 cardiomyocytes, H2O2 injury protection, ATPLite, 2 h; protection from H2O2 cell death, % at 20 µM; 360,000 compounds, 0.63% hits;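 active = compounds giving at least 50% protection of heart cells from peroxide-induced death in the single-dose screen, raw or plate-pattern-corrected value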;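 note: 0% = DMSO wells with peroxide and 100% = DMSO wells without peroxide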
H9c2 TAG conf – triacylglycerol accumulation inhibition, confirmation | shares compounds with TAG inh | H9c2 lipid accumulation, Nile Red fluorescence; cells loaded with 200 µM oleic acid | inhibition, % at 12.5 µM | 990 compounds, 71% hits | AID 651629;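 active = mean inhibition across replicates of 40% or more; inactive = mean inhibition below 40%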;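 note: plate controls were DMSO only wells for no effect and Triacsin C treated wells for full effect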
Active calls of the source: *; / = not tested or not shown.

SMILES	MIN6 prolif	TAG inh	FAS TE block	Calpain2 inh	aDG glyco act	H9c2 protect	H9c2 TAG conf
COc1ccc(NC(=O)C2Cc3c(-c4cccc(C(C)=O)c4)ccnc3O2)cc1 (centres undefined)	/	54*	11	/	0	1	38
CCCC(=O)Nc1nc2nc(-c3ccccc3)cc(-c3ccccc3)n2n1	0	52*	-3	-146	0	8	36
CC(C)Cn1cc(-c2cccc3nccn23)cn1	/	-3	-7	/	0	2	/
O=C(CCC1CCCCC1)NCCN1C2=NC[C@@H](Cc3ccccc3)N2C[C@H]1Cc1ccc(O)cc1	-7	63*	-4	27	0	-2	62*
COc1ccc(N2C(=O)CC2(/C=C/c2ccccc2OC)C(=O)NC2CCCC2)cc1 (centres undefined)	-4	9	17	12	0	7	/
C(=N\Nc1nc2ccccc2[nH]1)/C1CCCCC1	-5	74*	-11	-26	0	-27	10
COc1ccc(CNC(=O)Nc2nc(C(N)Cc3ccc(Cl)cc3)cs2)cc1 (centres undefined)	/	50*	-5	/	0	-12	59*
Cc1ccc(-c2nc(NC(=O)c3cc(C(C)(C)C)nn3C)sc2C)cc1Cl	-4	68*	20	17	0	-7	86*
COC(=O)[C@@]1(Cc2ccc(F)cc2)[C@H]2c3cc(C(=O)N4CCCC4)n(CCCNc4ncc(C(F)(F)F)cc4Cl)c3C[C@H]2CN1C(=O)c1ccccc1	-8	78*	28	/	2	-2	98*
CSc1cccc(NC(=O)C2CCCN(S(C)(=O)=O)C2)c1 (centres undefined)	/	-6	-12	/	0	-3	/
O=C(Cc1ccccc1[N+](=O)[O-])NC1CC2CCC1C2 (centres undefined)	0	-5	2	/	0	-7	/

Bioassay records deposited in PubChem BioAssay by several laboratories.
